From PubChem BioAssay AID2796 (The Scripps Research Institute Molecular Screening Center, 2010)
Among all 320,000 compounds or so, about 8,000 (2.5%) were called active. Rule as the data show it: active = activation above about 47%; inactive = the rest. The full list was thinned out, with actives kept by preference.

target: Aryl hydrocarbon receptor (Homo sapiens) (UniProt P35869); test: AHR activators, primary screen, cell-based, luminescence, luciferase reporter, human (AID 2796); details: AHR-responsive luciferase reporter cells, at 5 µM, stronger effect = higher value;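 also: 0% = vehicle wells and 100% = reference agonist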
Sequence (P35869 whole entry, looked up): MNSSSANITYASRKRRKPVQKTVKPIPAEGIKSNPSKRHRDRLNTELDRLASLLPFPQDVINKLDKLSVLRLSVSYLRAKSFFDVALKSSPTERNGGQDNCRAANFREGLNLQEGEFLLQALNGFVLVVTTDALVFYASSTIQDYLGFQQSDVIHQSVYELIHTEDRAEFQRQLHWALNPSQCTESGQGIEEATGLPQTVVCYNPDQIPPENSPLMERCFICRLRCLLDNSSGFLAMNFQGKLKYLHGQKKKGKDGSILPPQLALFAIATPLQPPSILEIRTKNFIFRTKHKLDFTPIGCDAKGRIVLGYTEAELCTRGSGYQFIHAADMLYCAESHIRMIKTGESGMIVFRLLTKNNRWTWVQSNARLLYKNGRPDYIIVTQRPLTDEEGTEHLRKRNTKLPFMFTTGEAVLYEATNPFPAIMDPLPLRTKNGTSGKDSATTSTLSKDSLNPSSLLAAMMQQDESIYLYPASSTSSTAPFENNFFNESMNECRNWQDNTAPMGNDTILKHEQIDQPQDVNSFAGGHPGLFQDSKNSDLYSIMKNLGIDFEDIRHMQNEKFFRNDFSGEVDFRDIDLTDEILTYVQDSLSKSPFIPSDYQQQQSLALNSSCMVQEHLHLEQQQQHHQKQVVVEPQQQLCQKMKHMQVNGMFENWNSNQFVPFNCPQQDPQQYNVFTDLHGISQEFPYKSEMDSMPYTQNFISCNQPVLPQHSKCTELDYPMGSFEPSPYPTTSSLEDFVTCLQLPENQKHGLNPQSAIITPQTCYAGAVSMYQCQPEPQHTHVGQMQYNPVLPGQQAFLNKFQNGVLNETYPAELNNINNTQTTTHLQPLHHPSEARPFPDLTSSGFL

activation, active:
O=C(Nc1cccnc1)c1ccc2c(c1)OCO2 51.4%
CCC(=O)/C(=C(/O)c1ccccc1)c1nc2ccccc2[nH]1 64.6%
C=CCn1c(=NC(=O)c2cccs2)sc2cc(NC(C)=O)ccc21 118%
Brc1ccc(-c2nnc(-c3ccccc3)o2)o1 70.7%
COc1ccc2sc(-c3ccc(N(C)C)cc3)c(C#CCO)c2c1 64.8%
FC(F)(F)c1ccc2c3n(nc2c1)CCN=C3c1ccc(Cl)cc1 73.6%
COc1ccc(-c2cc(-c3ccc(N)cc3)nc(N)c2C#N)cc1OC 79.4%
[O-][n+]1c2c(nn1-c1ccc(Cl)c(Cl)c1)-c1nonc1CC2 78.5%
Cc1nc(-c2ccc(Cl)cc2)sc1C(=O)CBr 54.9%
COc1cc(/C=N/N=C(\N)c2nonc2N)cc(OC)c1OC 91.3%
Cc1sc2ncnc(Sc3nc4ccccc4s3)c2c1C 47.2%
O=C1N(c2ccc(Cl)cc2)C(c2ccc(Cl)cc2)N2CCCN12 (stereo not given) 54.2%
COc1ccccc1C(=O)NC(=S)Nc1ccccc1N1CCCCC1 76.4%

activation, inactive:
Cc1ccc(N(C(=O)c2sc(C)nc2C)C(C(=O)NC(C)(C)C)c2ccncc2)cc1 (stereo not given) -0.51%
COc1ccc(S(=O)(=O)NC(C)c2ccccc2)cc1C(=O)N1CCCCC1 (stereo not given) 2.64%
CC(=O)Oc1ccc(C(=O)Nc2nccs2)cc1 1.87%
COc1ccc(N(CC(=O)NC2CCCCC2)C(=O)CNC(=O)c2ccco2)c(OC)c1 0.47%
O=C(Nc1ccc(S(=O)(=O)Nc2ccccn2)cc1)c1ccccc1 -0.84%
Cn1c2ccccc2c2c(C(=O)N3CCN(c4ccc(F)cc4)CC3)cn(C3CCCC3)c(=O)c21 12.2%
Cc1noc(C)c1CSCC(=O)Nc1ccc(Br)cc1Cl -1.92%
COc1ccc(NCCc2ccccn2)cc1 4.86%
CC1(C)CC(CC(=O)O)C(=O)O1 (stereo not given) -2.54%
O=C(CSC1=NCCS1)Nc1nc(-c2ccccc2)cs1 18.4%
CCOC(=O)/C=C/CN(C(=O)OC(C)(C)C)S(=O)(=O)N1CC=CC1 -1.1%
COC(=O)Cc1ccc(OCC(=O)Nc2ccc(OC(F)(F)F)cc2)cc1 1.97%
COc1ccc(OC)c(/C=N/NC(=O)c2ccc[n+](CC(=O)c3ccccc3)c2)c1 12.9%
Cc1ccc(C)c(N2CCN(C(=O)CCCn3c(=O)c4cccn4c4cccnc43)CC2)c1 6.45%
CCCCOc1ccc(C(=O)NCC(=O)OCC(=O)N2CCN(S(=O)(=O)c3ccc(C)cc3C)CC2)cc1 0.36%
Cc1cc(=O)oc2c3c(cc(OCC(=O)NCc4ccccn4)c12)OC(C)(C)CC3 4.58%
COC(=O)c1c(NC(=O)CN2C(=O)NC(CCc3ccccc3)C2=O)sc2c1CCCCC2 (stereo not given) 6.43%
CCCCOc1ccc(Cl)cc1CSc1nncn1N 1.19%
CCOC1CS(=O)(=O)CC1OCC (stereo not given) 1.87%
CC(C)NC(=O)COCc1cc(-c2ccc3c(c2)OCO3)on1 14.2%
CCOC(=O)c1c(C)n(C)c2ccc(OC)c(NC(=O)CN3CCC4(CC3)OCCO4)c12 0.77%
CCNC(=O)c1cnn(-c2ccccc2)c1-c1ccccc1 0.69%
CCc1cc2c(=O)c(-c3ccc(F)cc3)c(C(F)(F)F)oc2cc1OCC(=O)O 8.09%
COc1ccc(CCc2nc(-c3cccs3)no2)cc1 1.87%
Cc1cc(=O)oc2cc(NC(=O)C(C)Oc3ccccc3)ccc12 (stereo not given) 2.24%
CCC1C(=O)c2ccccc2N(C)C1=O (stereo not given) 9.44%
NS(=O)(=O)c1ccc(N=Nc2c(O)[nH]c3ccc(Br)cc23)cc1 -10.5%
Cc1cc2c(=O)n(C)c(SCC(=O)c3cc4ccccc4o3)nc2s1 15.9%
C/C=C/C(=O)OCC(=O)Nc1ccc(F)cc1Cl 0.16%
CCCCNC(=O)N1CCCC(N(C)CCc2ccc(OC)c(OC)c2)C1 (stereo not given) -0.75%
O=C(Oc1c(-c2ccco2)oc2ccccc2c1=O)c1cccnc1 2.09%
CCOC(=O)N1CCC(Nc2c(NCCCN3CCN(c4ccc(OC)cc4)CC3)c(=O)c2=O)CC1 1.99%
O=C(COC(=O)c1cccnc1Cl)NC(=O)NC1CCCCC1 -1.66%
O=C(OCc1ccc(Br)cc1)c1cccc(-c2nnc(-c3ccccc3)o2)c1 11.6%
Cc1ccc(S(=O)(=O)NCC(=O)N(CC(=O)NC(C)(C)C)Cc2cccs2)cc1 3.31%
COc1cc(OC)c(N2CC(C(=O)Nc3cc(Cl)ccc3N3CCOCC3)CC2=O)cc1Cl (stereo not given) -0.04%
COc1cccc(C(=O)Nc2nnc(S(=O)(=O)N3CCCCC3)s2)c1 9.59%
CCCCSc1nc2ccccc2[nH]1 1.07%
COc1ccc(OC)c(NC(=O)CC(Cc2ccccc2OC)C(=O)O)c1 (stereo not given) -3.53%
O=C(Nc1cccc(F)c1)c1cc(-c2ccco2)nc2ccccc12 33.2%
O=C(c1c(F)cccc1F)N1CCN(c2ncc(Br)cn2)CC1 1.98%
CCCCNC(=O)C1CCCNC1=O (stereo not given) -1.12%
Cn1ncc(Br)c1C(=O)NCc1cccs1 -1.33%
CN=c1scc(-c2cc(OC)ccc2OC)n1/N=C/c1c(C)[nH]c2ccccc12 -2.76%
O=C(Nc1ccc2oc(-c3ccc4ccccc4c3)nc2c1)c1cccs1 33.5%
Cc1nn(-c2ccccc2)c(=O)c2noc(C)c12 -0.28%
COc1cccc(-c2nnc(SCCOc3ccc4c(C)cc(=O)oc4c3)o2)c1 -2.36%
O=C(NCc1cccc(Cl)c1)C1CCC(=O)N(C2CC2)C1 (stereo not given) 7.52%
O=C(c1ccc(N2CCOCC2)c([N+](=O)[O-])c1)N1CCN(S(=O)(=O)c2cccs2)CC1 -4.2%
CC(C)N1C(=S)SC(C)(C)C1n1oc(=O)n(-c2ccc(Cl)c(Cl)c2)c1=O (stereo not given) 7.15%
CCC(C)C(=O)Nc1cc([N+](=O)[O-])ccc1Cl (stereo not given) 12%
CC(Sc1sc(=S)sc1SC(C)C(=O)O)C(=O)O (stereo not given) 4.16%
CCOC(=O)c1cc(S(=O)(=O)NCCc2ccc(OC)c(OC)c2)cn1C 1.77%
NC(=O)C1=C[C@H](c2csc3ccccc23)C[C@H](OCc2ccc(CO)cc2)O1 0.39%
O=C(Nc1ccc(C(=O)O)cc1)/C(=C\c1ccccc1)NC(=O)c1ccc(Br)cc1 -2.04%
COc1ccc2[nH]c(=O)c(CN(CC3CCCO3)C(=O)Nc3ccccc3)cc2c1 (stereo not given) 0.61%
COc1ccccc1NC(=O)c1cc(Cl)nnc1Cl 17.1%
